This experiment relates to Potassium Channel [KATP]. Nature of the experiment: off-target binding and CYP inhibition panel, profiling panel, selectivity assay for GPR7 antagonist project, biochemical, Ricerca HitProfilingScreen, CYP450, set 2 (AID 540345). The note with it: Ricerca radioligand binding/CYP panel, at 10 µM, active compounds read high.

A number with no mark means an inactive call. The rule behind the calls is not given here.

In the case of `COc1ccc(Oc2c(Cl)cnn(C3c4ccccc4-c4ccccc43)c2=O)cc1`, the inhibition is -5%.

As a reminder, the inhibition is the relative decrease from the control value, in per cent.

Values taken from PubChem BioAssay AID540345 (The Scripps Research Institute Molecular Screening Center, 2011).
